Screen size: about 38,000 compounds; about 1,200 (3.2%) showed an effect of 50% or more. The median lay at about -58%. This excerpt belongs to a sample that is enriched for strong results.
system: Plasmodium falciparum; assay: Calibr Malaria Delayed Death Assay SOP; type: functional, organism-based; parameters: scale not given: in the data most compounds retested in dose-response had high values; conditions: concentration 4.99e-06 (unit not given; other assays of the set use mol/L)

| SMILES | Percent Effect |
| --- | --- |
| Cc1cccc(N2CC[C@H]3CO[C@H](CN(C)Cc4ccco4)[C@H]3C2)n1 | 48.83% |
| CCOc1cccc2c1OCC(=O)N(c1ccc(N(C)C)cc1)C2 | -248.2% |
| COc1ccc(-n2ccc(C(=O)NCCN3CCCC(C)C3)n2)cc1 (stereo not drawn) | 4.937% |
| Cc1ncc(C(=O)N2CCCCC2c2nc3cc(F)ccc3[nH]2)c(O)n1 (stereo not drawn) | -22.18% |
| Cc1c[nH]c(C(=O)N2CCCC2c2ccc(C(=O)N3CCSCC3)s2)n1 (stereo not drawn) | -168.9% |
| O=C(O)C(F)(F)F.O=C(O)C(F)(F)F.c1cncc(CO[C@H]2CN(Cc3ccco3)[C@@H]3COC[C@H]23)c1 | -20% |
| CN(Cc1ccco1)C[C@H]1OC[C@@H]2CCN(Cc3ccccn3)C[C@@H]21.O=C(O)C(F)(F)F.O=C(O)C(F)(F)F.O=C(O)C(F)(F)F | 70.31% |
| Cc1ccoc1-c1nnc(CN2CCn3c(nnc3C(C)C)C2)o1 | -39.14% |
| Cc1ccc(NCCNC(=O)c2cc(CC(C)C)n[nH]2)nn1 | -140.2% |
| CCCN(CCc1ccccc1)C(=O)c1ccccc1NCC(=O)O | -32.98% |
| CC(=O)NCC(=O)N1CCC(C2CCN(Cc3ccc(Cl)cc3)C2)CC1 (stereo not drawn) | 1.574% |
| CCCNc1ncc(-c2cc(C3CC3)nc(N)c2C#N)cn1 | 54.19% |
| Cc1cc(C)c2cc(CNCc3ccc(C)o3)c3nn(C)c(=O)n3c2c1 | 62.16% |
| CN(CC1COCCO1)c1ncnc2cc(F)ccc12 (stereo not drawn) | -82.12% |
| OC1(CN2CCOC(Cn3cncn3)C2)CCCCC1 (stereo not drawn) | -41.07% |
| CN(Cc1cccnc1)c1nc(-c2ccccn2)nc2c1CCNCC2 | 53.3% |
| CCOCCCNCc1cc2c(C)cc(C)cc2n2c(=O)n(C)nc12 | -70.5% |
| CN(Cc1cccnc1)c1nccc(N2CCN[C@H]3CS(=O)(=O)C[C@H]32)n1 | -59% |
| CC(C)N1CCC(Cc2cc(-c3cc(F)ccc3C(=O)O)ncn2)C1 (stereo not drawn) | -123.1% |
| Cc1nonc1CN(C)Cc1nc(-c2cccc(F)c2F)oc1C | -82.79% |
| Cc1cc2n(n1)CC(CNC1CCN(Cc3ccccc3C)CC1)CN2 (stereo not drawn) | 70.36% |
| O=C(O)CCNC(=O)C1(c2cccc(Br)c2)CCOCC1 | -140.1% |
| Cc1ccc2nc(CN(C)Cc3n[nH]c4c3CCCCC4)[nH]c2c1C | 85.65% |
| Cc1nccc(CNC(=O)N(CCCO)C2CCc3ccccc32)n1 (stereo not drawn) | -86.6% |
| O=C(C1CCC2(CCN(Cc3cccnc3)CC2)CO1)N1CCCC1.O=C(O)C(F)(F)F.O=C(O)C(F)(F)F (stereo not drawn) | -51.34% |
| Cc1nn(C)c2c(=O)n(CC(=O)NCCN3CCCCCC3)ccc12 | 8.921% |

| SMILES | Percent Effect |
| --- | --- |
| O=C(NCCN1CCCCC1)c1cccc(Cl)c1Cl | 47.98% |
| CCn1ccc(-c2cc(C(=O)O)n3nc(C)c(Cl)c3n2)n1 | -42.05% |
| O=C(C1CCCC1)N1CCC(C2CCN(Cc3ccc(Cl)cc3)C2)CC1 (stereo not drawn) | 62.77% |
| c1cncc(-c2ccc3c(c2)CCC32CCNCC2)c1 | 86.19% |
| O=C(NCCN1CCCCC1)C(c1ccccc1)N1CCCC1 (stereo not drawn) | 79.97% |
| CCCn1ncc(CN(Cc2ccsc2)Cc2ccco2)c1C | -133.4% |
| CN(C)CC(=O)N1CCC2(CC1)Cc1ccccc1CN(C)C2=O.O=C(O)C(F)(F)F | -24.83% |
| Cc1nc[nH]c1CN1CCC(C2CCN(CCc3ccccc3)C2)CC1 (stereo not drawn) | 9.569% |
| NCC1Cc2cc(-c3cncc(C(=O)N4CCOCC4)n3)cc(Cl)c2O1 (stereo not drawn) | -15.5% |
| Cc1cnc(CN(C)Cc2cc3c(cc2OC(F)F)OCO3)o1 | -25.68% |
| Cc1cc(C)c2cc(CNCc3ccco3)c3nn(C)c(=O)n3c2c1 | 74.31% |
| Cc1ccc(CN2CCc3ncnc(-c4ccoc4)c3CC2)o1.O=C(O)C(F)(F)F | -147% |
| CN(CC1(CO)CCC1)C(=O)c1cc(COc2ccccc2F)[nH]n1 | -88.13% |
| CC(C)CCN1C2(CCN(C(=O)C3(C)CC3)C2)c2ccccc2S1(=O)=O (stereo not drawn) | -11.02% |
| Cc1cnn(CC(=O)N(CC2CN(C)CCO2)c2nccs2)c1 (stereo not drawn) | -66.52% |
| COc1cc(C)sc1C(=O)NCCNc1ccccc1 | 14.03% |
| COCC(Nc1nc(N(C)C)nc2c1CCNCC2)c1ccccn1 (stereo not drawn) | -46.74% |
| c1cc(-c2cscn2)cc(N2CCC(NCCc3cccs3)CC2)c1 | 23.18% |
| CC(C)Nc1cc(N2CCC(n3cc(CCO)nn3)CC2)ncn1 | -78.28% |
| COc1c(CNCc2ccccc2Cn2cncn2)c(C)nn1C | -2.524% |
| Cc1ccc([C@H]2CN(C(=O)C3CCC3)C[C@@H]2N)o1 | -3.638% |
| COc1ccc(CCN)cc1-c1ccc(S(C)(=O)=O)cc1 | 18.27% |
| CN(Cc1ccc2c(c1)OCCO2)Cn1nc(C(C)(C)C)ccc1=O | -39.48% |
| O=C(O)Cn1ccc(=O)c2cc(Cl)ccc21 | -122.9% |
| CCc1ncc2c(n1)CN(CC(=O)Nc1ccc(Cl)cn1)CC2 | 58.18% |
| COc1ccc(-c2c(C(C)C)nn3c(=N)c(C#N)n[nH]c23)cc1 | -149.3% |

| SMILES | Percent Effect |
| --- | --- |
| CC(C)OCCCNC(=O)c1cccnc1N1CCOCC1 | -113.7% |
| CCC1CN(CC(=O)NCCN(CC)CC)c2ccccc2S1 (stereo not drawn) | 75.77% |
| CC[C@@H]1N(Cc2nccs2)CCC[C@]12CCC(=O)N2CCOC.O=C(O)C(F)(F)F | -51.09% |
| Cc1ccc(CNCc2nccn2C)c(OC(C)(C)C)c1 | 8.3% |
| O=S(=O)(c1ccc(-c2cnco2)cc1)N1CCCC(O)(CO)CC1 (stereo not drawn) | -42.75% |
| Cn1nc2c(cc1=O)CN(c1nc3ccccc3s1)CC2 | -163.5% |
| COc1ccc(CCN)cc1-c1ccc(O)cc1 | 84.96% |
| O=C(c1cccnc1SC/C=C/c1ccccc1)N1CCOCC(O)C1 (stereo not drawn) | 53.57% |
| Cc1ccc(CN2CCc3c(COC(C)C)nn(C)c3C2)s1.O=C(O)C(F)(F)F | -19.42% |
| CC1CCN(c2nc3ncc4c(c3c(=O)[nH]2)CC(C)(C)CC4=O)CC1 | -163.1% |
| O[C@H]1[C@H](n2cc(-c3cccnc3)nn2)c2ccccc2C12CCNCC2 | -21.88% |
| Cc1cnc(N2CCC3(CCN(CC4CC4)C3=O)CC2)nc1 | -170.6% |
| Cc1cc(C)c2cc(CNC(C)C)c3nn(C)c(=O)n3c2c1 | 20.42% |
| N[C@H]1CN(S(=O)(=O)c2cccnc2)C[C@@H]1C1CC1 | -65.5% |
| CN(Cc1ccncc1)C1COC2(CCN(Cc3nccn3C)CC2)C1.O=C(O)C(F)(F)F.O=C(O)C(F)(F)F.O=C(O)C(F)(F)F (stereo not drawn) | -27.83% |
| CN(Cc1nccs1)c1nc(-c2ccccn2)nc2c1CCNCC2 | 83.34% |
| O=C(c1cccnc1SCc1ccccc1)N1CCOCC1 | -36.51% |
| COc1ccc(CCN)cc1-c1ccc(C(N)=O)cc1 | 6.686% |
| CSc1ncn(-c2nc(NC3CC3)nc(N(C)C)n2)n1 | -74.3% |
| CC(C(=O)Nc1ccccc1Sc1ccccc1)S(C)(=O)=O (stereo not drawn) | -117.7% |
| c1ccc(C2(NCC3CNc4ccnn4C3)CCC2)cc1 (stereo not drawn) | 13.04% |
| CS(=O)(=O)CCCN(CCCO)C1CCc2ccccc21 (stereo not drawn) | -127.8% |
| COc1ccc(-n2cc(CNC(=O)c3cscn3)nn2)cc1 | -125.4% |
| Fc1cccc(C2(CNC3CCOC4(CCOCC4)C3)CCOCC2)c1 (stereo not drawn) | 39.6% |
| Cc1cnc(N2CC[C@@H]3OC(COCC(=O)N(C)C)CC[C@@H]32)nc1.O=C(O)C(F)(F)F (stereo partly drawn) | -36.79% |
| Cc1ccc2[nH]c(CN(C)Cc3n[nH]c4c3CCC4)nc2c1 | 82.04% |

| SMILES | Percent Effect |
| --- | --- |
| Cc1ccc(NC2CCN(C(=O)COc3ccccc3)CC2)nn1 | -125.7% |
| COc1cccc(CN2C[C@@H]3COC[C@]3(COCc3ccccn3)C2)c1.O=C(O)C(F)(F)F.O=C(O)C(F)(F)F | 58.94% |
| Cc1cc2n(n1)CC(CNC1CCN(Cc3ccncc3)CC1)CN2 (stereo not drawn) | -3.89% |
| COC(=O)CNC(=O)CCCn1cnc2ccccc2c1=O | -30.86% |
| O=C(O)C(F)(F)F.O=C(O)C(F)(F)F.c1cc(CN2CCC3(CC2)COC(COCC2CC2)C3)ccn1 (stereo not drawn) | -17.94% |
| CC(C)C(=O)NS(=O)(=O)CCc1ccccc1 | -111.2% |
| COc1cc(CN2CCCCCC2c2cccs2)cc(OC)c1O (stereo not drawn) | -97.62% |
| NCc1ccccc1Sc1ccc(O)cc1.O=C(O)/C=C\C(=O)O | 55.63% |
| Cc1c(C2N3C[C@]4(C(C)C)CN2C[C@](C(C)C)(C3)C4=O)[nH]c(=O)[nH]c1=O (stereo partly drawn) | -140.7% |
| Cc1cc(CN(C)C(=O)C(c2ccccc2)N2CCSCC2)no1 (stereo not drawn) | -62.62% |
| Cl.NCC1(c2cccc(Br)c2)CCOCC1 | 78.65% |
| Cc1cc2n(n1)CC(CNC1CCN(C3CC3)CC1)CN2 (stereo not drawn) | -73.71% |
| O=C(O)C(F)(F)F.O=C(O)C(F)(F)F.O=C(O)C(F)(F)F.c1cc(COC[C@]23COC[C@H]2CN(Cc2ccncc2)C3)ccn1 | -128.8% |
| CCN1CCC(NC(=O)CN2CCCC(NS(C)(=O)=O)C2)CC1 (stereo not drawn) | -94.92% |
| CN(C)CC(=O)N1CCC2(CCc3ccc(-c4ccncc4)cc32)CC1.O=C(O)C(F)(F)F.O=C(O)C(F)(F)F | -49.14% |
| Cc1c(C(=O)N2CCOCC2)n(C)c2ccc(Cl)cc12.Cl | -79.72% |
| Cc1cc(C)c2cc(CNCc3cccnc3)c3nn(C)c(=O)n3c2c1 | 28.22% |
| c1cnc(N2CCCC(c3cncc(-n4ccnc4)n3)C2)nc1 (stereo not drawn) | -26.3% |
| c1coc(CN2CCn3c(nc4ccccc43)C2)c1 | -138.4% |
| Cc1nc(CN2CCO[C@H]3[C@@H](Oc4ccccn4)CC[C@@H]32)cs1.O=C(O)C(F)(F)F.O=C(O)C(F)(F)F | -51.07% |
| CN1CCCCC1CCC(=O)NCCCn1ncc2ccccc21 (stereo not drawn) | -37.16% |
| Cn1nc(C(=O)N2CCCC2)c(F)c1NC(=O)Cc1ccccc1 | -43.72% |
| O=C(NCCn1cccc1)C(c1ccccc1)N1CCCC1 (stereo not drawn) | 54.29% |
| COc1ccc(-c2c(C)nn3c(=N)c(C#N)n[nH]c23)cc1 | -120.8% |
| Cc1ccc(S(=O)(=O)N2C[C@H](C3CC3)[C@@H](N)C2)cc1F | 14.36% |

From ChEMBL document CHEMBL3988442, “University of Dundee, Small-Polar-MMV Screening Library” (2021)
